Some test systems named below: SR leukemia; RPMI-8226 leukemia; OVCAR-8 ovarian; OVCAR-5 ovarian; OVCAR-4 ovarian; SK-OV-3 ovarian; IGROV1 ovarian; OVCAR-3 ovarian; HS 578T breast; NCI/ADR-RES ovarian; T-47D breast; BT-549 breast; MDA-MB-435 melanoma; SW-620 colon; MCF7 breast; HCT-116 colon; KM12 colon; HCC-2998 colon.
What all share (experiment): NCI-60 one-dose screen, 48 h (100 = growth as untreated, 0 = no growth, -100 = all killed)
Common to all, as to details: 10 µM unless noted

The structures appear in SMILES notation. This is part of a sample that, as a whole, favours compounds with a hit. Of some 83,000 tested, about 20% had one in any assay.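 Compound tested at a single concentration for 48 hours in 96-well plates; a percent growth value below 10 was scored as active.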 A number with no mark means an inactive call. Activity calls are given as the source filed them.

On to `CC(C)(C)c1cn2cccc(C(=O)N3CCN(CC(=O)Nc4ccc(Cl)cc4C(=O)c4ccccc4Cl)CC3)c2n1`, for which the growth was 13.2% with SR leukemia; 24.1% in the experiment with RPMI-8226 leukemia; 51% in the experiment with OVCAR-8 ovarian; 75.1% in the experiment with OVCAR-5 ovarian; 50.6% in the experiment on OVCAR-4 ovarian; 91.4% in the experiment on SK-OV-3 ovarian. For the same molecule, the growth with IGROV1 ovarian is 51.2%; in the experiment with OVCAR-3 ovarian, 75.7%; in the experiment with HS 578T breast, 32.2%; in the experiment with NCI/ADR-RES ovarian, 39.5%; with T-47D breast, 31.8%; in the experiment with BT-549 breast, -15.1% (active). Further, the growth in the experiment on MDA-MB-435 melanoma was 63.4%; in the experiment on SW-620 colon, 60.6%; with MCF7 breast, 43.8%; in the experiment with HCT-116 colon, 33.3%; in the experiment with KM12 colon it was 54.2%.

`C/C(=N\NC(=O)CC#N)c1cc2cc(Cl)ccc2o1`: the growth is 84.8% in the experiment on SR leukemia; 90.2% in the experiment with RPMI-8226 leukemia; 109% with OVCAR-8 ovarian; 105% in the experiment with OVCAR-5 ovarian; 91.5% in the experiment on OVCAR-4 ovarian; 98.8% in the experiment with SK-OV-3 ovarian. Further, the growth in the experiment on IGROV1 ovarian is 96.8%; in the experiment with OVCAR-3 ovarian it was 102%; with HS 578T breast, 14.9%; in the experiment with NCI/ADR-RES ovarian, 110%; in the experiment with T-47D breast, 78.4%; in the experiment on BT-549 breast it was 125%. The growth in the experiment with MDA-MB-435 melanoma is 106%; in the experiment with SW-620 colon, 102%; in the experiment on MCF7 breast it was 72.2%; with HCT-116 colon, 107%; with KM12 colon it was 98.9%.

For the molecule `C/C1=C\CCC2(C)OC2CC2CCC(C)(O)C(CC1)C2(C)C` (stereo not drawn), the growth in the experiment on SR leukemia was 92.4%; in the experiment with RPMI-8226 leukemia, 111%; with OVCAR-8 ovarian, 89.8%; in the experiment on OVCAR-5 ovarian, 112%; with OVCAR-4 ovarian, 99.7%; in the experiment on SK-OV-3 ovarian, 112%. Also, the growth was 93.9% in the experiment with IGROV1 ovarian; 118% in the experiment with OVCAR-3 ovarian; 83.8% in the experiment with HS 578T breast; 104% in the experiment with NCI/ADR-RES ovarian; 91.7% in the experiment on T-47D breast; 49.8% in the experiment on BT-549 breast. Besides, the growth in the experiment on MDA-MB-435 melanoma was 110%; in the experiment on SW-620 colon it was 97.1%; in the experiment with MCF7 breast, 102%; in the experiment with HCT-116 colon, 98.6%; in the experiment on KM12 colon, 108%.

Turning to `O=[N+]([O-])c1cc(S(=O)(=O)OCC2CO2)ccc1Cl` (stereo not drawn), the growth in the experiment on SR leukemia is 1.01% (active); in the experiment with RPMI-8226 leukemia it was 63.6%; with OVCAR-8 ovarian it was 87.5%; in the experiment on OVCAR-5 ovarian, 111%; in the experiment on OVCAR-4 ovarian it was 106%; in the experiment on SK-OV-3 ovarian it was 104%. Also, the growth in the experiment with IGROV1 ovarian was 52.6%; in the experiment on OVCAR-3 ovarian it was 108%; in the experiment on HS 578T breast it was 101%; in the experiment on NCI/ADR-RES ovarian, 108%; in the experiment on T-47D breast it was 77.1%; in the experiment on BT-549 breast, 91.3%. Moreover, the growth in the experiment with MDA-MB-435 melanoma is 97.7%; with SW-620 colon it was 41.2%; in the experiment on MCF7 breast, 75.5%; in the experiment with HCT-116 colon it was 54%; in the experiment on HCC-2998 colon, 107%; in the experiment with KM12 colon, 82.6%.

As to `COc1ccc(C2CC(c3cccs3)=NN2c2ccc(S(=O)(=O)NC(=O)Nc3ccc(C)cc3)cc2)cc1` (stereo not drawn), the growth was 84.7% in the experiment on SR leukemia; 83.4% in the experiment with RPMI-8226 leukemia; 99.8% in the experiment with OVCAR-8 ovarian; 115% with OVCAR-5 ovarian; 106% in the experiment with OVCAR-4 ovarian; 78.3% with SK-OV-3 ovarian. In addition, the growth in the experiment with IGROV1 ovarian is 108%; with OVCAR-3 ovarian, 98.2%; in the experiment with HS 578T breast, 96%; in the experiment on NCI/ADR-RES ovarian, 103%; with T-47D breast, 78.8%; in the experiment with BT-549 breast it was 74.2%. Further, the growth in the experiment on MDA-MB-435 melanoma is 61.9%; in the experiment with SW-620 colon, 106%; in the experiment with MCF7 breast it was 97.1%; in the experiment with HCT-116 colon, 85.1%; in the experiment with HCC-2998 colon it was 109%; with KM12 colon, 97.4%.

As for `O=c1[nH]c2ccccc2cc1-c1nnc(Cc2ccccc2)o1`, the growth with SR leukemia was 31.6%; in the experiment on RPMI-8226 leukemia it was 15.3%; with OVCAR-8 ovarian, 57.8%; in the experiment on OVCAR-5 ovarian it was 120%; in the experiment on OVCAR-4 ovarian, 61.3%; in the experiment with SK-OV-3 ovarian it was 92.8%. Moreover, the growth with IGROV1 ovarian was 66%; with OVCAR-3 ovarian it was 69.6%; with HS 578T breast, 90.1%; in the experiment with NCI/ADR-RES ovarian it was 89.8%; with T-47D breast, 42.2%; in the experiment on BT-549 breast, 48.9%. Moreover, the growth was 52.9% in the experiment on MDA-MB-435 melanoma; 45% with SW-620 colon; 7.52% (active) in the experiment on HCT-116 colon; 78.9% with HCC-2998 colon; 77.8% in the experiment on KM12 colon.

`CC(=O)Nc1ccc2c(c1)/C(=C\C=C/c1ccc([N+](C)(C)C)cc1)c1ccccc1-2`: the growth in the experiment with SR leukemia was 90%; in the experiment with RPMI-8226 leukemia, 73.6%; in the experiment on OVCAR-8 ovarian it was 57.4%; in the experiment with OVCAR-5 ovarian, 53.9%; with OVCAR-4 ovarian, 28.1%; in the experiment on SK-OV-3 ovarian, 70.2%. Further, the growth in the experiment on IGROV1 ovarian was 67.1%; in the experiment with OVCAR-3 ovarian, 78%; in the experiment on HS 578T breast, 25.3%; in the experiment on NCI/ADR-RES ovarian it was 101%; with T-47D breast, 41.4%; in the experiment on BT-549 breast, 94.6%. The growth is 96% in the experiment on MDA-MB-435 melanoma; 99% with SW-620 colon; 60.4% in the experiment on MCF7 breast; 70.3% with HCT-116 colon; 114% in the experiment with HCC-2998 colon; 97.1% in the experiment on KM12 colon.

Take `O=C(CNC(=O)c1cccc2ccccc12)Nc1ccccc1Oc1ccccc1`: the growth with SR leukemia is 13.1%; in the experiment on RPMI-8226 leukemia it was 19.8%; with OVCAR-8 ovarian it was 13.4%; in the experiment on OVCAR-5 ovarian it was 52.4%; in the experiment on OVCAR-4 ovarian, 36%; in the experiment with SK-OV-3 ovarian, 23.3%. For the same molecule, the growth in the experiment on IGROV1 ovarian is 32.1%; in the experiment on OVCAR-3 ovarian, -30.5% (active); in the experiment with HS 578T breast, 29.9%; in the experiment on NCI/ADR-RES ovarian, 10.3%; in the experiment with T-47D breast, 12.1%; in the experiment with BT-549 breast, -0.557% (active). In addition, the growth in the experiment with MDA-MB-435 melanoma is -5.12% (active); with SW-620 colon, 22.8%; with MCF7 breast it was 11.3%; in the experiment with HCT-116 colon it was -2.26% (active); with HCC-2998 colon, 21%; in the experiment with KM12 colon, 9.93% (active).

With `CCn1cc(C2NC(=O)c3cc(F)ccc3N2)c2cccc(Cl)c21` (stereo not drawn), the growth with SR leukemia was -10.1% (active); in the experiment with RPMI-8226 leukemia, 9.88% (active); in the experiment with OVCAR-8 ovarian, -35.9% (active); in the experiment on OVCAR-5 ovarian it was 36%; with OVCAR-4 ovarian, 39.4%; in the experiment with SK-OV-3 ovarian, 27.7%. Besides, the growth is 18.2% with IGROV1 ovarian; 6.84% (active) with OVCAR-3 ovarian; 12.4% with HS 578T breast; 1.68% (active) in the experiment on NCI/ADR-RES ovarian; 58.3% in the experiment with T-47D breast; 26.9% with BT-549 breast. For the same molecule, the growth in the experiment with MDA-MB-435 melanoma is -31.7% (active); with SW-620 colon, 20.8%; in the experiment with MCF7 breast, 15.5%; with HCT-116 colon, 8.12% (active); in the experiment on HCC-2998 colon, 7.64% (active); in the experiment on KM12 colon, 19.2%.

The values are drawn from PubChem BioAssay (NCI).
